FBA Mtb inh – Mtb FBA enzyme inhibitors, primary screen, biochemical, fluorescence, strain H37Rv; Fructose-bisphosphate aldolase (Mycobacterium tuberculosis (strain ATCC 25618 / H37Rv)), …; inhibition, % at 1 µM; purified M. tuberculosis FBA, fluorescence read-out; 360,000 compounds, 2.3% hits; AID 588726, 2011
Vc quorum ag – inducers of Vibrio cholerae quorum light production without autoinducers, primary screen, BH1578 luxS cqsA deficient, single point; V. cholerae BH1578 lux reporter, luminescence, 6 h; activation, % at 18.7 µM; 350,000 compounds, 0.16% hits; in the data active = activation mostly above about 9.7%, no sharp cut-off
Rv3671c inh – Rv3671c serine protease inhibitors, primary screen, biochemical, fluorescence polarization, M. tuberculosis H37Rv | P9WHR9 | inhibition, % at 5.96 µM | 320,000 compounds, 0.048% hits | AID 2606, 2010; in the data active = inhibition above about 38%;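 note: extracellular domain of Rv3671c used as enzyme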
Target sequence (P9WHR9 whole entry, looked up, the tested form may be a part): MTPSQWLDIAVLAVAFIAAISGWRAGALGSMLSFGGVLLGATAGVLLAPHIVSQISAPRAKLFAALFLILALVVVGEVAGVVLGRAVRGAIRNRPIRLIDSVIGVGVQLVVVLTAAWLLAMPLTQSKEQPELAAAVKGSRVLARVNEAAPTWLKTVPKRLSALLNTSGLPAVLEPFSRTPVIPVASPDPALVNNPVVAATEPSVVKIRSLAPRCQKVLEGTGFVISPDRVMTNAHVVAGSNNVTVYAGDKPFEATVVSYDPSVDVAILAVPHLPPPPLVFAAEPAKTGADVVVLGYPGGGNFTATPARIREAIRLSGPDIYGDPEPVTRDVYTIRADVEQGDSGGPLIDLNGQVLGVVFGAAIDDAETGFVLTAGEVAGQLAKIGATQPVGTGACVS
UGM FP inh – M. tuberculosis UGM enzyme inhibitors, primary screen, biochemical, fluorescence polarization, single point; UDP-galactopyranose mutase (Mycobacterium tuberculosis (strain ATCC 25618 / H37Rv)), …; purified UGM, fluorescence polarization probe displacement; inhibition, % at 10 µM; 320,000 compounds, 0.06% hits; AID 504406, 2011; in the data active = inhibition above about 10%, passing the limit was not always enough
GDH-TPI counter-1 – GDH-TPI coupling enzyme inhibitors, primary screen, artefact control for M. tuberculosis FBA inhibitor project, biochemical, absorbance, full deck | 360,000 compounds, 1.2% hits | GDH-TPI coupled enzyme counterscreen, NADH absorbance | AID 588335, 2011 | inhibition, % at 4.8 µM; in the data active = inhibition above about 30%
RecA intein inh – Mtb RecA intein splicing inhibitors, primary screen, biochemical, fluorescence, HTS | Protein RecA (Mycobacterium tuberculosis (strain ATCC 25618 / H37Rv)), P9WHJ3 | cell-free RecA intein splicing | inhibition, % (no concentration beside the values) | 290,000 compounds, 0.75% hits; in the data active = inhibition above about 30%
Mtb FBA confirm – M. tuberculosis aldolase blockers, biochemical, fluorescence, strain H37Rv, confirmation. purified M. tuberculosis FBA, fluorescence read-out. shares compounds with FBA Mtb inh. 5,600 compounds, 78% hits. AID 651616, 2012. inhibition, % at 1 µM
GDH-TPI counter-2 – GDH-TPI coupling enzyme inhibitors, artefact control for M. tuberculosis FBA inhibitor project, biochemical, fluorescence, high throughput; shares compounds with FBA Mtb inh; GDH-TPI coupled enzyme counterscreen; inhibition, % at 1 µM; 5,600 compounds, 81% hits; AID 652141, 2013; in the data active = inhibition above about 10%
A number is an active result; . = inactive; / = no result given; + = active, no number. Sampled rows, rich in hits. Any-hit rate of the full collection: about 4.1%. Cut-off read from the data, not from the text of the source, unless noted: active = inhibition above about 27%; inactive = the rest.

SMILES	FBA Mtb inh	Vc quorum ag	Rv3671c inh	UGM FP inh	GDH-TPI counter-1	RecA intein inh	Mtb FBA confirm	GDH-TPI counter-2
CCN(CC)C(=O)COc1ccc2c3c(c(=O)oc2c1)CCCC3	50	.	.	.	.	.	40	41
CC(C)c1nc(N2CCN(C(=O)c3ccco3)CC2)c(C#N)c2c1COC(C)(C)C2	37	.	.	.	.	.	+	+
O=C(NCc1ccc(Cl)cc1)c1ccc2ccccc2n1	64.7	.	.	.	.	.	137.5	117.5
O=C1NC(C2CC3C=CC2C3)Nc2ccccc21 (stereo unspecified)	63	.	/	/	.	/	+	172
CCN(CC)CCNc1nc(SC)nc2sc3c(c12)CCN(C)C3	41.0	.	.	.	.	.	96.5	75.1
COc1ccc2c(C)c(CC(=O)N3C[C@H]4C[C@@H](C3)c3cccc(=O)n3C4)c(=O)oc2c1	111.1	.	.	.	.	.	145.5	103.7
COc1cc(/C=N/n2cc(-c3ccccc3)[nH]c2=S)cc(OC)c1O	43	.	.	.	.	.	80	64
C[C@H](NC(=O)c1cc2c([nH]c3ccccc32)c(-c2ccccc2)n1)C(=O)O	35.6	.	.	.	.	.	140.9	107.7
CCCOc1cccc(C(=O)NCCNC(=O)c2ccco2)c1	.	.	.	.	.	.	/	/
Cc1ccc2c(c1)c1c3n2CCN(C=O)C3CCC1 (stereo unspecified)	.	.	.	.	.	.	/	/
CC(C)CC(=O)Nc1ccc2nn(-c3ccccc3)nc2c1	72.5	.	.	.	.	.	.	.
CCOC(=O)NN1C(=O)c2ccccc2NC1c1ccc(OC)cc1OC (stereo unspecified)	41.6	.	.	.	.	.	179.9	143.7
O=C1NC(c2ccc3ccccc3c2)Nc2ccccc21 (stereo unspecified)	50	.	/	/	.	/	71	87
COc1cc(C)ccc1OCc1cc(C(=O)N(Cc2nccn2C)C(C)C)no1	.	.	.	.	.	.	/	/
CCCCn1c(=O)[nH]c(=O)c2c1nc(-c1ccccn1)n2CC	53	.	.	.	.	/	33	33
CCCc1cc(=O)oc2c(C)c(OCC(=O)NCCCn3ccnc3)ccc12	.	.	.	.	.	.	/	/
Cc1c(C)c2ccc(OCC(=O)N3CCOCC3)c(C)c2oc1=O	81.3	.	.	.	.	.	.	.
O=C(CCNC(=O)c1ccccc1Cl)Nc1ccc2c(c1)OCO2	.	/	.	.	.	.	/	/
c1ccc(-c2cc(-c3nc4ccccc4[nH]3)c3ccccc3n2)cc1	60	.	.	.	.	.	69	71
COCCNC(=O)CSc1ccc(-c2nc3ccccc3[nH]2)cn1	31	.	.	.	31	.	.	.
CC(C)n1c(/C=C/c2ccccc2)nc2ccccc21	67	.	.	.	34	.	36	20
CCCCN1CC(COCc2ccccc2)Oc2cc(Br)ccc2S1(=O)=O (stereo unspecified)	.	.	/	/	.	/	/	/
COc1cc(COc2ccc3c(C)c(CCC(=O)O)c(=O)oc3c2)cc(OC)c1OC	.	.	.	.	.	.	/	/
COC(=O)c1cc(=O)nc2sc(-c3cccs3)nn12	34.8	.	.	.	.	.	.	.
Cn1c(/C=N/O)nc2ccccc21	52	.	.	.	.	.	.	10
SMILES	FBA Mtb inh	Vc quorum ag	Rv3671c inh	UGM FP inh	GDH-TPI counter-1	RecA intein inh	Mtb FBA confirm	GDH-TPI counter-2
Cc1nc2cc(NC(=O)N3CCCCC3)ccc2n1C	.	.	.	.	.	.	/	/
O=C(Nc1ccc(F)c(Cl)c1)C1CC2CCC1C2 (stereo unspecified)	.	.	.	.	.	.	/	/
CCc1ccc(CN(C)C(=O)C2CCC(=O)N(Cc3ccccn3)C2)cc1 (stereo unspecified)	.	.	.	.	.	.	/	/
O=C(c1ccccc1)N1CCN(C(=O)c2ccccc2)c2ccccc21	.	.	/	/	.	/	/	/
COc1ccc(C(=O)NC(=O)CSc2n[nH]c(N)n2)cc1	.	.	.	.	.	/	/	/
Cc1ccc(-c2nc3ccccn3c2Nc2ccccc2)o1	108	.	.	.	.	.	138	127
COCCOC(=O)c1c(NC(=O)COC(=O)c2ccc(C)o2)sc(C(N)=O)c1C	.	.	.	.	.	/	/	/
O=S(=O)(CCN1CCCCC1)CCS(=O)(=O)CCN1CCCCC1	.	/	/	/	.	/	/	/
CC(=O)NNc1nc(-c2ccccc2)c2cc(Cl)ccc2n1	.	.	/	/	.	/	/	/
CCOC(=O)C1CCN(C(=O)c2cc3c(s2)-c2ccccc2OC3)CC1	85.4	.	.	.	.	.	.	.
O=C(NCCCn1ccnc1)c1cc2ccccc2oc1=O	.	.	.	.	.	.	/	/

Screens deposited in PubChem BioAssay by several laboratories.
